The values below come from PubChem BioAssay.

Active and inactive are the calls of the source. Unless noted, no rule for the calls is given here.

One assay is described as follows: P. aeruginosa biofilm formation inhibitors, primary screen, PAO1 strain, BacTiter-Glo luminescence, LB-PBS (AID 1144). The following applies: 12 h, higher = more signal.
As to `CCOC(=O)N1C(c2ccc(OCCCO)cc2)=NC(C(=O)OC)N1C(=O)OCC` (configuration not stated), the z-score is -1.33 (inactive). `Cc1ccc(S[C@]2(C(=O)NCC(F)(F)F)CC(=O)N(C3Cc4ccccc4C3)[C@@H]2c2ccc(CO)cc2I)cc1`: the z-score was -0.46 (inactive). The same measure, in the same setting: then `[N-]=[N+]=Nc1ccccc1C[C@]1(C(=O)N2CCCCC2)N=C(c2ccc(OCCCO)cc2)O[C@H]1c1ccccc1N=[N+]=[N-]`, with -0.546 (inactive); and `C=CCNC(=O)[C@H]1[C@@H]2C(=O)O[C@@H](c3ccccc3)[C@@H](c3ccccc3)N2[C@@H](c2ccc(O)cc2)[C@]12C(=O)Nc1ccc(C#Cc3ccc(OC)cc3)cc12`, with -0.182 (inactive).

For the compound `[N-]=[N+]=NCc1ccccc1C[C@]1(C(=O)NCc2ccccc2)COC(c2ccc(OCCCO)cc2)=N1`, the z-score is 0.664 (inactive).

Turning to `O=C1OCC=C[C@H]2OC34C=CCN(CCN5CCOCC5)C(=O)[C@H]3N(CCCCCCO)C(=O)[C@@H]4[C@@H]12` (some centres not stated), the z-score was 1.73 (inactive). `[N-]=[N+]=Nc1ccccc1[C@H]1OC(c2ccc(OCCCO)cc2)=N[C@@]1(CCS(=O)(=O)c1ccccc1)C(=O)N1CCOCC1`: the z-score is 0.385 (inactive).

As to `COC(=O)[C@@]1(Cc2ccccc2)[C@H]2c3cc(C(=O)N(C)C)n(Cc4cc(F)c(F)c(F)c4)c3C[C@H]2CN1C(=O)c1ccccc1`, the z-score was 0.301 (inactive). The same measure, in the same setting: then `O=C1O[C@H](c2ccccc2)[C@H](c2ccccc2)N2[C@H]1[C@@H](C(=O)N1CCCCCCC1)[C@]1(C(=O)Nc3ccc(C#CC4=CCCCC4)cc31)[C@H]2c1ccc(O)cc1`, with -1.54 (inactive); and `[N-]=[N+]=NCc1ccccc1C[C@]1(C(N)=O)N=C(c2ccc(OCCCO)cc2)O[C@H]1c1ccccc1N=[N+]=[N-]`, with -0.43 (inactive); and `C=CCOC(=O)[C@H]1[C@@H]2C(=O)O[C@@H](c3ccccc3)[C@@H](c3ccccc3)N2[C@@H](c2ccc(OCCOC(=O)[C@H]3C[C@H]4C(=O)N[C@@H](CCCC[N+](C)(C)C)C(=O)N4[C@H]3c3ccc(O)cc3)cc2)[C@]12C(=O)Nc1ccccc12`, with -0.968 (inactive). On the same count and under the same terms, then `CC(C)NC(=O)[C@@]1(c2ccc([N+](=O)[O-])cc2)CC(=O)N(C(C)C)[C@@H]1c1ccc(CO)cc1`, with -0.707 (inactive); and `COc1ccc([Si](C)(C)[C@@H]2[C@@H](CCn3cc([C@H](O)c4ccccc4)nn3)O[C@]3(C(=O)N(C)c4ccccc43)[C@H]2C)cc1`, with 0.317 (inactive); and `COCCOC(=O)N1C(=O)[C@@]2(c3cc(C#CC4=CCCCC4)ccc31)[C@H](C(=O)N1CCN(c3ncccn3)CC1)[C@H]1C(=O)O[C@H](c3ccccc3)[C@H](c3ccccc3)N1[C@@H]2c1ccc(OCCO)cc1`, with -0.38 (inactive).

As for `C=CCOC(=O)[C@@H]1[C@H]2C(=O)O[C@H](c3ccccc3)[C@H](c3ccccc3)N2[C@H](c2ccc(OCCOC(=O)[C@H]3C[C@H]4C(=O)N[C@@H](CC(C)C)C(=O)N4[C@H]3c3cccc(OCCO)c3)cc2)[C@@]12C(=O)Nc1ccc(I)cc12`, the z-score is -0.174 (inactive). Still for that read-out and setting: then `CC(C)N1C(=O)c2ccccc2[C@](C)(C(=O)NCCCN(C)C)[C@@H]1c1ccc(CO)cc1`, with 0.352 (inactive); and `CC(=O)NCCCC[C@@H]1NC(=O)[C@@H]2C[C@H](C(=O)NCCCCCC[N+](C)(C)C)[C@H](c3cccc(OCCO)c3)N2C1=O`, with -0.445 (inactive); and `CCCCN1CC=CC23O[C@@H]4C=CCCOC(=O)C4[C@H]2C(=O)N(CCCO)[C@@H]3C1=O` (some centres not stated), with -1.19 (inactive). Still for that read-out and setting: then `C=CCC(OC(C)=O)[C@@H]1[C@@H](N(Cc2cc3ccccc3o2)C(=O)c2cccc3ccccc23)c2cc(OCCCO)ccc2N1C(=O)Cc1ccc(OC)cc1` (some centres not stated), with 0.0686 (inactive); and `C=CCN1C(=O)[C@]2(COC(c3ccc(OCCCO)cc3)=N2)Cc2ccccc21`, with -1.18 (inactive); and `C=C[C@H](C)[C@H](OC(=O)Nc1ccc(OC)cc1)c1ccc(O)c2ccccc12`, with -0.156 (inactive).

As to `COc1ccccc1CN1C(=O)c2ccccc2[C@](Cc2ccccc2I)(C(=O)NC2CC2)[C@@H]1c1ccc(CO)cc1`, the z-score was -0.0735 (inactive).

For `C=CC[C@@]1(C(N)=O)N=C(c2ccc(OCCCO)cc2)O[C@@H]1c1ccccc1N=[N+]=[N-]`, the z-score was -0.0376 (inactive). On the same count and under the same terms, then `CCN(CC)c1ccc(N2CC=CC34O[C@@H]5C=CCOC(=O)[C@@H]5[C@H]3C(=O)N(CCCCCO)[C@@H]4C2=O)cc1` (some centres not stated), with 0.555 (inactive). On the same count and under the same terms, then `COCCOC(=O)N1C(=O)[C@@]2(c3cc(C#CCC(C(=O)OC)C(=O)OC)ccc31)[C@H](c1ccc(OCCO)cc1)N1[C@H](c3ccccc3)[C@H](c3ccccc3)OC(=O)[C@H]1[C@@H]2C(=O)NC[C@H](O)c1ccccc1`, with -1.29 (inactive).

The next assay can be described thus: CREB reporter modulators without forskolin, primary screen, cell-based, PC12, CRE-LacZ reporter, unstimulated (AID 1145). The following applies: no forskolin, luminescence, 4.5 h, higher = more signal, called active from +8 up or from −8 down.
With `C=CC[C@]1(C(=O)O)N=C(c2ccc(OCCCO)cc2)O[C@H]1c1ccccc1CN=[N+]=[N-]`, the z-score was 0.274 (inactive).

On to `C[N+](C)(C)CCCCNC(=O)[C@H]1C[C@H]2C(=O)N3CCC[C@H]3C(=O)N2[C@H]1c1ccc(O)cc1`, for which the z-score was -0.821 (inactive).

Take `[N-]=[N+]=NCc1ccccc1[C@@H]1OC(c2ccc(OCCCO)cc2)=N[C@]1(Cc1ccccc1)C(=O)O`: the z-score was 1.19 (inactive). Same read-out and setting: then `CN(C)CCCN1C(=O)[C@@]2(c3ccc([N+](=O)[O-])cc3)CC(=O)N(C3CCCCC3)[C@@H]2c2ccc(CO)cc21`, with -0.464 (inactive); and `CCOC1=C2C(c3ccc(C)cc3)N(S(=O)(=O)c3ccc(C)cc3)CC2n2c(=O)n(-c3ccccc3)c(=O)n2C1` (configuration not stated), with 0.0331 (inactive); and `O=C1c2ccccc2[C@](Cc2ccccc2I)(C(=O)O)[C@H](c2ccc(CO)cc2)N1Cc1ccccc1C(F)(F)F`, with -0.295 (inactive). With `CCCCCCCCCCC(O)C1C=CC2C(=O)N(c3ccccc3)C(=O)C2N1Nc1ccc([N+](=O)[O-])cc1` (configuration not stated), the z-score was 0.285 (inactive).

With `CCOC(=O)C1=CC[C@@H](c2cccc(Cl)c2)N(S(=O)(=O)c2ccc(C)cc2)[C@H]1c1ccc(C#N)cc1`, the z-score was -0.228 (inactive). On the same count and under the same terms, then `CCCCCCC#C[Si](O[C@H](c1ccccc1)c1cn([C@H](C)c2ccccc2)nn1)(C(C)C)C(C)C`, with -0.127 (inactive); and `O=C(NCC(F)(F)F)[C@@H]1c2ccccc2C(=O)N(Cc2ccccc2)[C@H]1c1ccc(CO)cc1`, with -0.269 (inactive); and `O=C1OCC=C[C@H]2OC34C=CCN(c5ccc(Cl)cc5)C(=O)[C@H]3N(CCCO)C(=O)[C@@H]4[C@@H]12` (some centres not stated), with 1.28 (inactive).

For `CCOC(=O)N1C(c2ccc(OCCCO)cc2)=NC(C(=O)OC)N1C(=O)OCC` (configuration not stated), the z-score is 0.139 (inactive). On the same count and under the same terms, then `Cc1ccc(S[C@]2(C(=O)NCC(F)(F)F)CC(=O)N(C3Cc4ccccc4C3)[C@@H]2c2ccc(CO)cc2I)cc1`, with -0.231 (inactive); and `[N-]=[N+]=Nc1ccccc1C[C@]1(C(=O)N2CCCCC2)N=C(c2ccc(OCCCO)cc2)O[C@H]1c1ccccc1N=[N+]=[N-]`, with 0.722 (inactive); and `C=CCNC(=O)[C@H]1[C@@H]2C(=O)O[C@@H](c3ccccc3)[C@@H](c3ccccc3)N2[C@@H](c2ccc(O)cc2)[C@]12C(=O)Nc1ccc(C#Cc3ccc(OC)cc3)cc12`, with -0.141 (inactive). Still for that read-out and setting: then `[N-]=[N+]=NCc1ccccc1C[C@]1(C(=O)NCc2ccccc2)COC(c2ccc(OCCCO)cc2)=N1`, with 1.72 (inactive); and `O=C1OCC=C[C@H]2OC34C=CCN(CCN5CCOCC5)C(=O)[C@H]3N(CCCCCCO)C(=O)[C@@H]4[C@@H]12` (some centres not stated), with 0.862 (inactive); and `[N-]=[N+]=Nc1ccccc1[C@H]1OC(c2ccc(OCCCO)cc2)=N[C@@]1(CCS(=O)(=O)c1ccccc1)C(=O)N1CCOCC1`, with 0.937 (inactive). In the case of `COC(=O)[C@@]1(Cc2ccccc2)[C@H]2c3cc(C(=O)N(C)C)n(Cc4cc(F)c(F)c(F)c4)c3C[C@H]2CN1C(=O)c1ccccc1`, the z-score was 0.0109 (inactive).

As to `O=C1O[C@H](c2ccccc2)[C@H](c2ccccc2)N2[C@H]1[C@@H](C(=O)N1CCCCCCC1)[C@]1(C(=O)Nc3ccc(C#CC4=CCCCC4)cc31)[C@H]2c1ccc(O)cc1`, the z-score was -1.43 (inactive). The same measure, in the same setting: then `[N-]=[N+]=NCc1ccccc1C[C@]1(C(N)=O)N=C(c2ccc(OCCCO)cc2)O[C@H]1c1ccccc1N=[N+]=[N-]`, with -0.254 (inactive); and `C=CCOC(=O)[C@H]1[C@@H]2C(=O)O[C@@H](c3ccccc3)[C@@H](c3ccccc3)N2[C@@H](c2ccc(OCCOC(=O)[C@H]3C[C@H]4C(=O)N[C@@H](CCCC[N+](C)(C)C)C(=O)N4[C@H]3c3ccc(O)cc3)cc2)[C@]12C(=O)Nc1ccccc12`, with -1.62 (inactive); and `CC(C)NC(=O)[C@@]1(c2ccc([N+](=O)[O-])cc2)CC(=O)N(C(C)C)[C@@H]1c1ccc(CO)cc1`, with 0.522 (inactive). On the same count and under the same terms, then `COc1ccc([Si](C)(C)[C@@H]2[C@@H](CCn3cc([C@H](O)c4ccccc4)nn3)O[C@]3(C(=O)N(C)c4ccccc43)[C@H]2C)cc1`, with 1.72 (inactive); and `COCCOC(=O)N1C(=O)[C@@]2(c3cc(C#CC4=CCCCC4)ccc31)[C@H](C(=O)N1CCN(c3ncccn3)CC1)[C@H]1C(=O)O[C@H](c3ccccc3)[C@H](c3ccccc3)N1[C@@H]2c1ccc(OCCO)cc1`, with -1.57 (inactive); and `C=CCOC(=O)[C@@H]1[C@H]2C(=O)O[C@H](c3ccccc3)[C@H](c3ccccc3)N2[C@H](c2ccc(OCCOC(=O)[C@H]3C[C@H]4C(=O)N[C@@H](CC(C)C)C(=O)N4[C@H]3c3cccc(OCCO)c3)cc2)[C@@]12C(=O)Nc1ccc(I)cc12`, with 0.419 (inactive). Still for that read-out and setting: then `CC(C)N1C(=O)c2ccccc2[C@](C)(C(=O)NCCCN(C)C)[C@@H]1c1ccc(CO)cc1`, with -0.0888 (inactive).
